Test results from PubChem BioAssay AID1159580 (chemical genetic matrix, 2015).
The whole screen tested about 5,500 compounds, of which about 2,000 (36%) were called active. Roughly 18% stayed inconclusive and do not appear here. Cut-off read from the data, not from the text of the source: active = normalized growth mostly below about 0.91 (no sharp cut-off); inconclusive = no clear call, values can overlap the other calls; inactive = mostly above about 0.92. The list shows a part of the results.

Experiment: chemical genetic growth profiling, strain panel (AID 1159580);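 note: tested at 20 µM; growth read once vehicle control cultures reached saturation at 30 °C; 1 = growth at the plate median or of vehicle wells; lower values mean less growth of the strain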
Conditions: growth OD
[1] = S. cerevisiae deletion strains, locus YDL101C, strain DUN1, active compounds read low
[2] = S. cerevisiae deletion strains, locus YHR030C, strain SLT2, active compounds read low

Measured: normalized growth

FC(F)(F)c1cc(-c2ccc(Cl)cc2)n[nH]1
inactive: S. cerevisiae deletion strains, locus YAR019C, strain CDC15, active compounds read low 0.908 | S. cerevisiae deletion strains, locus YBL105C, strain PKC1, active compounds read low 0.923 | S. cerevisiae deletion strains, locus YBR135W, strain CKS1, active compounds read low 0.916 | S. cerevisiae deletion strains, locus YBR136W, strain MEC1, active compounds read low 0.918 | S. cerevisiae deletion strains, locus YBR160W, strain CDC28, active compounds read low 0.922 | S. cerevisiae deletion strains, locus YDL017W, strain CDC7, active compounds read low 0.931 | S. cerevisiae deletion strains, locus YDL028C, strain MPS1, active compounds read low 0.918 | [1] 0.926 | S. cerevisiae deletion strains, locus YDL108W, strain KIN28, active compounds read low 0.925 | S. cerevisiae deletion strains, locus YDL132W, strain cdc53, active compounds read low 0.917 | S. cerevisiae deletion strains, locus YDL214C, strain PRR2, active compounds read low 0.826 | S. cerevisiae deletion strains, locus YDR052C, strain DBF4, active compounds read low 0.927 | S. cerevisiae deletion strains, locus YDR054C, strain cdc34, active compounds read low 0.904 | S. cerevisiae deletion strains, locus YDR226W, strain ADK1, active compounds read low 0.921 | S. cerevisiae deletion strains, locus YDR477W, strain SNF1, active compounds read low 0.848 | S. cerevisiae deletion strains, locus YER123W, strain YCK3, active compounds read low 0.789 | S. cerevisiae deletion strains, locus YER133W, strain GLC7, active compounds read low 0.779 | S. cerevisiae deletion strains, locus YFL009W, strain cdc4, active compounds read low 0.908 | S. cerevisiae deletion strains, locus YFL029C, strain CAK1, active compounds read low 0.906 | S. cerevisiae deletion strains, locus YFR003C, strain YPI1, active compounds read low 0.92 | S. cerevisiae deletion strains, locus YFR019W, strain FAB1, active compounds read low 0.901 | S. cerevisiae deletion strains, locus YFR028C, strain CDC14, active compounds read low 0.909 | S. cerevisiae deletion strains, locus YGR040W, strain KSS1, active compounds read low 0.813 | S. cerevisiae deletion strains, locus YGR052W, strain FMP48, active compounds read low 0.834 | S. cerevisiae deletion strains, locus YGR092W, strain DBF2, active compounds read low 0.807 | S. cerevisiae deletion strains, locus YHR079C, strain IRE1, active compounds read low 0.803 | S. cerevisiae deletion strains, locus YHR082C, strain KSP1, active compounds read low 0.826 | S. cerevisiae deletion strains, locus YHR205W, strain SCH9, active compounds read low 0.842 | S. cerevisiae deletion strains, locus YIL147C, strain SLN1, active compounds read low 0.921 | S. cerevisiae deletion strains, locus YJL095W, strain BCK1, active compounds read low 0.74 | S. cerevisiae deletion strains, locus YJL128C, strain PBS2, active compounds read low 0.882 | S. cerevisiae deletion strains, locus YJL157C, strain FAR1, active compounds read low 0.813 | S. cerevisiae deletion strains, locus YJR016C, strain ILV3, active compounds read low 0.915 | S. cerevisiae deletion strains, locus YJR066W, strain TOR1 (second series), active compounds read low 0.948 | S. cerevisiae deletion strains, locus YJR066W, strain TOR1, active compounds read low 0.763 | S. cerevisiae deletion strains, locus YKL048C, strain ELM1, active compounds read low 0.857 | S. cerevisiae deletion strains, locus YKL067W, strain YNK1, active compounds read low 0.84 | S. cerevisiae deletion strains, locus YKL101W, strain HSL1, active compounds read low 0.836 | S. cerevisiae deletion strains, locus YKL193C, strain SDS22, active compounds read low 0.902 | S. cerevisiae deletion strains, locus YKL203C, strain TOR2, active compounds read low 0.819 | S. cerevisiae deletion strains, locus YLR133W, strain CKI1, active compounds read low 0.843 | S. cerevisiae deletion strains, locus YLR403W, strain SFP1, active compounds read low 0.74 | S. cerevisiae deletion strains, locus YML070W, strain DAK1, active compounds read low 0.789 | S. cerevisiae deletion strains, locus YMR001C, strain CDC5, active compounds read low 0.911 | S. cerevisiae deletion strains, locus YMR205C, strain PFK2 (second series), active compounds read low 0.846 | S. cerevisiae deletion strains, locus YMR277W, strain FCP1, active compounds read low 0.915 | S. cerevisiae deletion strains, locus YNL006W, strain LST8, active compounds read low 0.935 | S. cerevisiae deletion strains, locus YNL020C, strain ARK1, active compounds read low 0.841 | S. cerevisiae deletion strains, locus YNL161W, strain CBK1, active compounds read low 0.913 | S. cerevisiae deletion strains, locus YNL183C, strain NPR1, active compounds read low 0.756 | S. cerevisiae deletion strains, locus YNL207W, strain RIO2, active compounds read low 0.897 | S. cerevisiae deletion strains, locus YNL222W, strain SSU72, active compounds read low 0.91 | S. cerevisiae deletion strains, locus YNL307C, strain MCK1 (second series), active compounds read low 0.853 | S. cerevisiae deletion strains, locus YOL078W, strain AVO1, active compounds read low 0.903 | S. cerevisiae deletion strains, locus YOL136C, strain PFK27, active compounds read low 0.803 | S. cerevisiae deletion strains, locus YOR061W, strain CKA2, active compounds read low 0.869 | S. cerevisiae deletion strains, locus YOR119C, strain RIO1, active compounds read low 0.826 | S. cerevisiae deletion strains, locus YOR231W, strain MKK1, active compounds read low 0.747 | S. cerevisiae deletion strains, locus YOR329C, strain SCD5, active compounds read low 0.912 | S. cerevisiae deletion strains, locus YPL031C, strain PHO85, active compounds read low 0.824 | S. cerevisiae deletion strains, locus YPL153C, strain RAD53, active compounds read low 0.829 | S. cerevisiae deletion strains, locus YPL204W, strain HRR25, active compounds read low 0.798 | S. cerevisiae deletion strains, locus YPL209C, strain IPL1, active compounds read low 0.916 | S. cerevisiae deletion strains, locus YPR025C, strain CCL1, active compounds read low 0.917 | S. cerevisiae deletion strains, locus YPR106W, strain ISR1, active compounds read low 0.901 | S. cerevisiae deletion strains, locus YPR111W, strain DBF20, active compounds read low 0.892 | S. cerevisiae deletion strains, strain NNK1, active compounds read low 0.902 | S. cerevisiae deletion strains, strain TSCII, active compounds read low 0.911
active: [2] 0.763 | S. cerevisiae deletion strains, locus YLR113W, strain HOG1, active compounds read low 0.701 | S. cerevisiae deletion strains, locus YPL256C, strain CLN2, active compounds read low 0.677

CC(C)(C)c1cc(-c2cc(C(F)(F)F)[nH]n2)c2c(c1)C(C)(C)CC2
inactive: S. cerevisiae deletion strains, locus YAL013W, strain DEP1, active compounds read low 0.976 | S. cerevisiae deletion strains, locus YBR229C, strain ROT2, active compounds read low 1 | S. cerevisiae deletion strains, locus YCL061C, strain MRC1, active compounds read low 0.995 | [1] 1 | S. cerevisiae deletion strains, locus YDR150W, strain NUM1, active compounds read low 0.874 | S. cerevisiae deletion strains, locus YEL061C, strain CIN8, active compounds read low 1 | S. cerevisiae deletion strains, locus YGR078C, strain PAC10, active compounds read low 1 | [2] 1.09 | S. cerevisiae deletion strains, locus YHR087W, strain rtc3, active compounds read low 0.989 | S. cerevisiae deletion strains, locus YJR043C, strain POL32, active compounds read low 0.982 | S. cerevisiae deletion strains, locus YJR075W, strain HOC1, active compounds read low 0.966 | S. cerevisiae deletion strains, locus YLR039C, strain RIC1, active compounds read low 0.897 | S. cerevisiae deletion strains, locus YLR058C, strain SHM2 (second series), active compounds read low 1.01 | S. cerevisiae deletion strains, locus YLR085C, strain ARP6, active compounds read low 1.03 | S. cerevisiae deletion strains, locus YLR262C, strain YPT6, active compounds read low 0.891 | S. cerevisiae deletion strains, locus YML094W, strain GIM5, active compounds read low 0.998 | S. cerevisiae deletion strains, locus YMR219W, strain ESC1, active compounds read low 1 | S. cerevisiae deletion strains, locus YMR263W, strain SAP30, active compounds read low 0.974 | S. cerevisiae deletion strains, locus YMR307W, strain GAS1, active compounds read low 0.998 | S. cerevisiae deletion strains, locus YNL153C, strain GIM3, active compounds read low 0.997 | S. cerevisiae deletion strains, locus YNL298W, strain CLA4 (second series), active compounds read low 1.01 | S. cerevisiae deletion strains, locus YNL322C, strain KRE1, active compounds read low 0.993 | S. cerevisiae deletion strains, locus YNR030W, strain Alg12, active compounds read low 0.99 | S. cerevisiae deletion strains, locus YPL055C, strain LGE1, active compounds read low 0.985 | S. cerevisiae deletion strains, locus YPL241C, strain CIN2, active compounds read low 1 | S. cerevisiae deletion strains, locus YPR135W, strain CTF4, active compounds read low 0.881 | S. cerevisiae strains, strain wild type, active compounds read low 1.01
